Measurements: PubChem BioAssay (NCATS)
Records with an inconclusive call do not appear. The source made the active and inactive calls. Unless noted, calls follow the shape of the dose curve; as a rule, active = well fitted curve in the direction sought with a large enough effect; inconclusive = small, poorly fitted or top-dose-only effect, or another doubt; inactive = no such curve, though single readings can be large; an effect the other way counts as inactive or inconclusive.

Tests used:
[1] = target: Transient receptor potential cation channel subfamily V member 1 (Homo sapiens) (UniProt Q8NER1); assay: HTS Assay for Compounds that Act as Enhancers of the Vanilloid Receptor 1 (AID 488979); also: 0% is about no effect
Chain of Transient receptor potential cation channel subfamily V member 1 (Homo sapiens) (Q8NER1 whole entry, looked up): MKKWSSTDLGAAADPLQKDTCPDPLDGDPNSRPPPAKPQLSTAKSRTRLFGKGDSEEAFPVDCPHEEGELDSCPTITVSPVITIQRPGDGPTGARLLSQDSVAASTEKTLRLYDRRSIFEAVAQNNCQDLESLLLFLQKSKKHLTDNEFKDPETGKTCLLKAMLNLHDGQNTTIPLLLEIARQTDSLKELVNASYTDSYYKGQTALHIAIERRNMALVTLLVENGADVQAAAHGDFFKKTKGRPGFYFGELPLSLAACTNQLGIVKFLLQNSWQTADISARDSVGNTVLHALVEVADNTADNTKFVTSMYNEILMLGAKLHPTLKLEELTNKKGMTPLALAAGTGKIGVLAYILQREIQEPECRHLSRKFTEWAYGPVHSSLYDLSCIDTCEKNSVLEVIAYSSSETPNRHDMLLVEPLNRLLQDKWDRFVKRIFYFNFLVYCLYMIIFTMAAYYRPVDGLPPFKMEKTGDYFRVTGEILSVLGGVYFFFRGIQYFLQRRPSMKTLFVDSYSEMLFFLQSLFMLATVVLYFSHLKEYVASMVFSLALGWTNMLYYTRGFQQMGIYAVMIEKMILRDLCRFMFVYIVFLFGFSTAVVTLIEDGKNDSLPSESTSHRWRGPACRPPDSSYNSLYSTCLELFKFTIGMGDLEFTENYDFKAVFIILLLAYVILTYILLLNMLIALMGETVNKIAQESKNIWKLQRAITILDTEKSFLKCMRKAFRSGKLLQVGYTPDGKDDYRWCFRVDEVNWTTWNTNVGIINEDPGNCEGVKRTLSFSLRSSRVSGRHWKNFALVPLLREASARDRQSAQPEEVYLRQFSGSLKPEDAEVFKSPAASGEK
Outline: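 TRPV1-expressing cells loaded with Fluo-8 calcium dye; compounds added and calcium influx read kinetically for 3 min (agonist phase), then capsaicin at EC20 added and read 2 min more for enhancement. Fluorescence ex 480/em 520 nm.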

[2] = target: Thyrotropin receptor (Homo sapiens) (UniProt P16473); assay: qHTS Assay for Antagonists of the Thyroid Stimulating Hormone Receptor (AID 488980); also: series mostly up to about 58 µM; 0% is about no effect
Outline: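 Readout is cAMP by HTRF competition between cellular cAMP and cAMP-d2 for a cryptate-labelled antibody. Antagonism was assessed in TSHR-transfected HEK293 cells stimulated with 4 nM TSH (EC80, final) in the presence of RO 20-1724.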

[3] = target: D(1A) dopamine receptor (Homo sapiens) (UniProt P21728); assay: HTS Assay for Allosteric Agonists of the Human D1 Dopamine Receptor: Primary Screen for Agonists (AID 488981); also: potency is read from the fitted curve at half-maximal effect; as to activation: 0% is about no effect
Chain of D(1A) dopamine receptor (Homo sapiens) (P21728 whole entry, looked up): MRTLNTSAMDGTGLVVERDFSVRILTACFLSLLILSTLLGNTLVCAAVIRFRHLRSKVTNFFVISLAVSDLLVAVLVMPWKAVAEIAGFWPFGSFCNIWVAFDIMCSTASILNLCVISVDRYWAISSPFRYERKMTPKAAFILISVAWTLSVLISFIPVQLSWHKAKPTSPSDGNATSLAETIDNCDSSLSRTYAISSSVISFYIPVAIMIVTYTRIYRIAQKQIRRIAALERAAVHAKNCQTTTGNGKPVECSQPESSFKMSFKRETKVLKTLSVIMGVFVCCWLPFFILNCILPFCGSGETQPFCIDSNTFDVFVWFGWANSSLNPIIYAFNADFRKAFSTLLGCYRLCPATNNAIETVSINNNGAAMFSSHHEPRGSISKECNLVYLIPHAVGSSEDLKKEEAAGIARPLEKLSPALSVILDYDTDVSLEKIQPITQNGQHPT
Outline: (§1)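 Tetracycline-induced HEK293 T-REx cells force-coupled to calcium signalling were incubated overnight at 30 C and dye-loaded at room temperature. Calcium flux over 180 s after compound addition flagged agonists; a further 180 s read after EC20 dopamine flagged potentiators.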

[4] = target: D(1A) dopamine receptor (Homo sapiens) (UniProt P21728); assay: HTS Assay for Allosteric Agonists of the Human D1 Dopamine Receptor: Primary Screen for Antagonists (AID 488983);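 also: calcium flux response to an EC80 dopamine challenge measured with no-wash dye; % is scaled to controls: 0 for no effect and ±100 for the full control effect; nearly all actives have a fitted effect of over 65% in size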
Outline: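 Cells are induced with tetracycline and incubated overnight at 30 C, then loaded with calcium dye for 30 to 90 minutes at room temperature. Compound addition is followed by a 180 s read, then an EC80 dopamine addition and another 180 s read.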

[5] = Validation screen for small molecules that induce genotoxicity in human embryonic kidney (HEK293T) cells expressing luciferase-tagged ELG1 (AID 493106); also: potency is read from the fitted curve at half-maximal effect
Outline: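 Luminescence from an ELG1-luciferase fusion serves as the read-out, rising when genetic stress elevates ELG1 protein. HEK293T reporter cells (2,000 per well) received 23 nL compound, incubated 16 hr at 37 °C, then ONE-Glo for 30 min at room temperature.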

[6] = target: ATPase family AAA domain-containing protein 5 (Homo sapiens) (UniProt Q96QE3); assay: Validation screen for small molecules that inhibit ELG1-dependent DNA repair in human embryonic kidney (HEK293T) cells expressing luciferase-tagged ELG1 (AID 493107); also: nearly all actives have a fitted effect of over 70% in size; also: potency is read from the fitted curve at half-maximal effect
Chain of ATPase family AAA domain-containing protein 5 (Homo sapiens) (Q96QE3 whole entry, looked up, the tested form may be a part): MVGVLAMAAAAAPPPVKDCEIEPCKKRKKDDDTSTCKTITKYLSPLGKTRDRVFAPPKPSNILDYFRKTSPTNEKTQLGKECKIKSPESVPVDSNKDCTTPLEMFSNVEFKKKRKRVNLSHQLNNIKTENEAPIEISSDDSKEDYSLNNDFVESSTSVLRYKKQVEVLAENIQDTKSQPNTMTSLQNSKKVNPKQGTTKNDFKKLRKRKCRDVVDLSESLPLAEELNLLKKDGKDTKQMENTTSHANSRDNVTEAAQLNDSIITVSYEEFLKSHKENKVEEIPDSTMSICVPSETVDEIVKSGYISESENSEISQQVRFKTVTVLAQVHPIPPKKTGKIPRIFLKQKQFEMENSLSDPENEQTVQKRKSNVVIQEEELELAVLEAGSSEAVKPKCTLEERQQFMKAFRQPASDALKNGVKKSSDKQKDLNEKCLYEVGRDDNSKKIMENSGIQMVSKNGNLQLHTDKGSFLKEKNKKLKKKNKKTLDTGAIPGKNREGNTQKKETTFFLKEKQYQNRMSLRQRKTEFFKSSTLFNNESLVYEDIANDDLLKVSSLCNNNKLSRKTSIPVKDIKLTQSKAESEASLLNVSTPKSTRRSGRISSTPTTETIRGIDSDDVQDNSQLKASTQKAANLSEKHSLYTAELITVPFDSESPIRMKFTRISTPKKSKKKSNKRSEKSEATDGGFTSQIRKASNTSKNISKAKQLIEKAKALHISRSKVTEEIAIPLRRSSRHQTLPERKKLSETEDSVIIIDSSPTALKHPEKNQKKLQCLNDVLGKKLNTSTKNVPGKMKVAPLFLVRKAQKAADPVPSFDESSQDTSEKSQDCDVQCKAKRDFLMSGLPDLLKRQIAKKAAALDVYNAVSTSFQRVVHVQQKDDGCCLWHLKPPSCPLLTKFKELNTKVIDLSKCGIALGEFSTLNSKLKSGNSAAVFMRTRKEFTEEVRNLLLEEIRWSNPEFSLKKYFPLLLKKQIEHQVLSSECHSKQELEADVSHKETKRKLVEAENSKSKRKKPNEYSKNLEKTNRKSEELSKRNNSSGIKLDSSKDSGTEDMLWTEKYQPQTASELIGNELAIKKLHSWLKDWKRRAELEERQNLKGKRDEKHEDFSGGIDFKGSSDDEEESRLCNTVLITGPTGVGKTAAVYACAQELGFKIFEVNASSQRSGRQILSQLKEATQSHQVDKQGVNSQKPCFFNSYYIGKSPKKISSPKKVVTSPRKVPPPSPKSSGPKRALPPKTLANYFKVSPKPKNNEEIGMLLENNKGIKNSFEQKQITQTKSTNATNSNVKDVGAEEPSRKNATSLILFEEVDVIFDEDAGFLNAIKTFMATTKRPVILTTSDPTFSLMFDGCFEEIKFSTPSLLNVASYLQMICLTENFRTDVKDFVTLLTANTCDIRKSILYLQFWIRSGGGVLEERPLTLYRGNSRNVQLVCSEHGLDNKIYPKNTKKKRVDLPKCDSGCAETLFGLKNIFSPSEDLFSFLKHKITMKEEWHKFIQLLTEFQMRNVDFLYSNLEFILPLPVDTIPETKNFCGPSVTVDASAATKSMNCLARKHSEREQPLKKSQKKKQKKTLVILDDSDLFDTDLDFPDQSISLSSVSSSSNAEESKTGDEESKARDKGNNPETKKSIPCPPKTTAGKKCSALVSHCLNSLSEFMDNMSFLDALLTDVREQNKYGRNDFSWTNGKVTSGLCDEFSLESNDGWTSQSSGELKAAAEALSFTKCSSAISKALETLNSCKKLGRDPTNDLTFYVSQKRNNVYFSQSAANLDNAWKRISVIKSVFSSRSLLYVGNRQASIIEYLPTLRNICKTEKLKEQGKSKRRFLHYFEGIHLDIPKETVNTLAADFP
Outline: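 Luminescence from ONE-Glo, developed 30 min at room temperature, served as read-out of ELG1-luciferase levels. Beforehand, reporter HEK293T cells received 5-fluorouridine plus test compound for 16 hr at 37 °C.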

[7] = target: Thyrotropin-releasing hormone receptor (Homo sapiens) (UniProt P34981); assay: qHTS for Small Molecule Agonists and Allosteric Enhancers of Human TRH Receptor: Validation Screen for Agonists (AID 493127;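 active = calcium activation more than 3 SD above the typical response in the agonist read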;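 also: intracellular calcium rise by fluo-8 fluorescence before TRH EC20 addition; 0% is about no effect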); conditions: TRH receptor agonist cell assay; at 2 µM; stronger effect = higher value
Chain of Thyrotropin-releasing hormone receptor (Homo sapiens) (P34981 whole entry, looked up): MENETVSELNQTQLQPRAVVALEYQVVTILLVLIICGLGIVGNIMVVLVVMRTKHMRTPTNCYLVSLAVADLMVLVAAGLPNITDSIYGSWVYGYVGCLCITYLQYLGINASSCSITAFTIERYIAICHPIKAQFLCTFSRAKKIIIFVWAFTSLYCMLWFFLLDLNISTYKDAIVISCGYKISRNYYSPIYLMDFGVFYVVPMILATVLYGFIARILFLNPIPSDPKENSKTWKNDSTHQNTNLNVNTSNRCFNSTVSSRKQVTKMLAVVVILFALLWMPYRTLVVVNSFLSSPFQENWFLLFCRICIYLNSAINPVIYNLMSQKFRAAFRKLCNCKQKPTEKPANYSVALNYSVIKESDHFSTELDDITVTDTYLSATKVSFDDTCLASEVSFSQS
Outline: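 Cells 2000/well, 10% FCS, 18 h 33.5C/5% CO2 → fluo-8 Ca dye, RT 30 min–1.5 h → FDSS baseline 10 × 1 s → compound added → 230 cycles (1 s/cycle) agonist mode. TRH controls.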

[8] = Nrf2 qHTS screen for inhibitors: Validation (AID 493153; active = well fitted inhibition curve with a large enough effect in the main read-out, with a control signal flat, not every such curve was filed as active; also: potency is read from the fitted curve at half-maximal effect); conditions: Potency: luciferase luminescence; viability change: measured here: cytotoxicity max response
Outline: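 Luminescence from an ARE-firefly luciferase reporter in A549 cells gives Nrf2 inhibition; an earlier CellTiter-Fluor fluorescent read flags cytotoxicity. Cells in 5% FBS OPTI-MEM received compound dilution series for 18-24 h at 37°C.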

[9] = qHTS for Inhibitors of Cell Surface uPA Generation: Validation Assay (AID 493164); also: 0% is about no effect
Outline: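 RAW 264.7 cells (4000/well) were plated overnight, then exposed for 18 h at 37 C, 5% CO2 to compounds in a 7-point 1:5 titration (2.45 nM–38.3 uM final). Intracellular ATP was read by ATP-Lite luminescence.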

[10] = target: Galactokinase (Homo sapiens) (UniProt P51570); assay: qHTS Validation Assay for Inhibitors of Human Galactokinase (GALK) (AID 493189); also: 0% is about no effect
Chain of Galactokinase (Homo sapiens) (P51570 whole entry, looked up): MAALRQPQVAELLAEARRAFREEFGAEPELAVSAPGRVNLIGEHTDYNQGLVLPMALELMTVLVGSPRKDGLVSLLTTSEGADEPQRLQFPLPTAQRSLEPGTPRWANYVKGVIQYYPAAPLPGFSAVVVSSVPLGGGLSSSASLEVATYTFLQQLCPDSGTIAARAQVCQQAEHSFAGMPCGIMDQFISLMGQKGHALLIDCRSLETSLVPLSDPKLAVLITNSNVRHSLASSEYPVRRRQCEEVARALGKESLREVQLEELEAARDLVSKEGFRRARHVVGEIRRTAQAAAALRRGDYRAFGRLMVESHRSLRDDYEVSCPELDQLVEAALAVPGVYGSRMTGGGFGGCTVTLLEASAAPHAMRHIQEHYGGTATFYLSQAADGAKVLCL
Outline: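 5 nM GALK / 100 uM galactose / 35 uM ATP, 20 mM HEPES pH8.0, 5 mM MgCl2, 60 mM NaCl, 1 mM DTT, 0.01% BSA (final). RT 1 h; Kinase-Glo Plus luminescence.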

[11] = Validation screen for small molecules that induce DNA re-replication in SW480 colon adenocarcinoma cells (AID 504364); also: 0% is about no effect
Outline: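 250 cells/well; compound pinned in; 48 hr, 37 C, 5% CO2; Hoechst added, 40 min; nuclear fluorescence imaged, 405 ex / 500-530 em; re-replication scored as increase in high-intensity nuclei.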

[12] = target: Peptidyl-prolyl cis-trans isomerase NIMA-interacting 1 (Homo sapiens) (UniProt Q13526); assay: qHTS Validation Assay to Find Inhibitors of Pin1 (AID 504536; active = well fitted inhibition curve with a large enough effect in the polarisation, with a control signal flat, not every such curve was filed as active; the % refers to the polarisation; also: potency is read from the fitted curve at half-maximal effect)
Chain of Peptidyl-prolyl cis-trans isomerase NIMA-interacting 1 (Homo sapiens) (Q13526 whole entry, looked up): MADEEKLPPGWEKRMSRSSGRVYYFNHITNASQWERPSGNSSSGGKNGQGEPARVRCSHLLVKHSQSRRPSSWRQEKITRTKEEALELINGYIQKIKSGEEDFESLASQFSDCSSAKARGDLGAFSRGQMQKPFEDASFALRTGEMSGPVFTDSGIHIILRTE
Outline: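 Fluorescence polarization competition: compounds (titration) displace HiFluor-488-labeled Pin1-1b peptide from Pin1 (0.3 uM final) in pH 7.5 HEPES buffer with DTT, 10 min at room temperature; %Activity normalized to no-enzyme wells, curves fitted.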

[13] = target: Phosphoglycerate kinase, glycosomal (Trypanosoma brucei brucei) (UniProt P07378); assay: qHTS Validation Assay to Find Inhibitors of Phosphoglycerate Kinase (AID 504547);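 also: control wells lack PGK and mark full inhibition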
Outline: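 Substrate/PGK mix plus compound; reaction started with GAPDH (100nM final) to form 1,3-BPG; 60 min RT; Kinase-Glo Plus 10 min; luminescence. TEA 100mM pH 7.6, MgCl2 5mM, Tween-20 0.01%.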

[14] = target: D(1A) dopamine receptor (Homo sapiens) (UniProt P21728); assay: HTS Assay for Allosteric Agonists of the Human D1 Dopamine Receptor: Primary Screen for Potentiators (AID 488982); also: potency is read from the fitted curve at half-maximal effect
Outline: as §1

[15] = target: phosphoglycerate mutase (Leishmania major) (UniProt Q4Q090); assay: qHTS Validation Assay to Find Inhibitors of Phosphoglycerate Mutase (AID 504548); conditions: Potency: inhibition qHTS;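 also: end-point luminescence from Kinase-GloPlus after the PGAM reaction; series mostly up to about 58 µM; % is scaled to controls: 0 for no effect and ±100 for the full control effect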
Chain of phosphoglycerate mutase (Leishmania major) (Q4Q090 1-553): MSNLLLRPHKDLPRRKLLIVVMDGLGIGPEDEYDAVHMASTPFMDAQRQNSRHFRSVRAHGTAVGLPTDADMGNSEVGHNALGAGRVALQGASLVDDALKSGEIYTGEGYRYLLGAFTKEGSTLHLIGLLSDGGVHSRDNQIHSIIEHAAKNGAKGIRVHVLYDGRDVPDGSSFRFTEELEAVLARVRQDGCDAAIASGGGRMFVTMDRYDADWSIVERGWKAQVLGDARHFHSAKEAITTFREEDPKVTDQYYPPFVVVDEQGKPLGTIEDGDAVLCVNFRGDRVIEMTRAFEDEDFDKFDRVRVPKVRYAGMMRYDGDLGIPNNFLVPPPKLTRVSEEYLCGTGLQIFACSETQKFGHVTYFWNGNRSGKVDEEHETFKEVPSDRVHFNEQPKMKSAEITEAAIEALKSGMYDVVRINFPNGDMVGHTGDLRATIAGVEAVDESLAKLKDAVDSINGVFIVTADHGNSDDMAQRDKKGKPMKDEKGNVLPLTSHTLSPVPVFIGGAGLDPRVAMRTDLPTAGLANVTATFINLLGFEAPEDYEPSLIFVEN
Outline: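 Inhibition of L. major PGAM was assessed by Kinase-GloPlus luminescence following a 45-minute room-temperature reaction with enzyme at 1.25nM final.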

[16] = target: Ubiquitin carboxyl-terminal hydrolase 1 (Homo sapiens) (UniProt O94782); assay: Inhibitors of USP1/UAF1: Pilot qHTS (AID 504865); also: nearly all actives have a fitted effect of over 35% in size; also: potency is read from the fitted curve at half-maximal effect
Outline: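 In 50mM HEPES pH 7.8 containing 0.5mM EDTA, 1mM TCEP, 0.1 mg/ml BSA and 0.01% Tween-20, 1nM USP1/UAF1 is exposed to compound for 15 min, then Ub-Rho (150nM final) is added and fluorescence is read over time.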

[17] = qHTS for Inhibitors of ATXN expression: Validation of Cytotoxic Assay (AID 588349); also: potency is read from the fitted curve at half-maximal effect
Outline: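 Read-out: ATP-based luminescence (CellTiter Glo) reflecting viability of HEK293 cells after 72 hr incubation at 37 degrees C with a concentration series of each compound.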

[18] = qHTS for Inhibitors of ATXN expression: Validation (AID 588378); also: nearly all actives have a fitted effect of over 75% in size; also: potency is read from the fitted curve at half-maximal effect
Outline: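 Compounds were pinned onto attached HEK293 cells carrying an ATXN2-firefly luciferase construct and incubated 24 hrs at 37 degrees C. Each well then received a fluorescent viability reagent followed by luciferase substrate for end-point luminescence.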

CC(C)(CO)Cc1cc(C(C)(C)C)c(O)c(C(C)(C)C)c1
active: Potency [3] 15.8 µM
inactive: outcome [1] | outcome [2] | Potency [4] | Potency [5] | Potency [6] | activation [7] -13.9% | Potency [8] | outcome [9] | Potency [10] | Potency [11] | Potency [12] | Potency [13]
10.3%: viability change [8]

CCCc1c(OCCCOc2ccc(OCC(=O)O)cc2)ccc(C(C)=O)c1O
active: Potency [16] 79.4 µM
inactive: outcome [1] | outcome [2] | Potency [3] | Potency [14] | Potency [5] | Potency [6] | outcome [9] | Potency [10] | Potency [11] | Potency [12] | Potency [15] | Potency [17] | Potency [18]

Cn1c(=O)c2[nH]c(-c3ccc(S(=O)(=O)O)cc3)nc2n(C)c1=O
-2.21%: viability change [8]
inactive: outcome [1] | outcome [2] | Potency [3] | Potency [4] | Potency [5] | Potency [6] | activation [7] 0.938% | Potency [8] | outcome [9] | Potency [10] | Potency [11] | Potency [12] | Potency [13] | Potency [15] | Potency [17] | Potency [18]

CCCCCCCCCCC/C=C\C(C)(C)/C=C\CCCC(=O)O
3.47%: viability change [8]
inactive: outcome [1] | outcome [2] | Potency [3] | Potency [4] | Potency [5] | activation [7] 0.562% | Potency [8] | outcome [9] | Potency [10] | Potency [11] | Potency [15] | Potency [17] | Potency [18]

O=c1ccn([C@@H]2O[C@H](COP(=O)(O)OP(=O)(O)O)[C@@H](O)[C@H]2O)c(=O)[nH]1
inactive: outcome [1] | outcome [2] | Potency [3] | Potency [4] | Potency [5] | activation [7] 0.188% | Potency [8] | outcome [9] | Potency [10] | Potency [11] | Potency [12] | Potency [13] | Potency [16] | Potency [17] | Potency [18]
3.88%: viability change [8]

CC(=O)NNC(=O)N1Cc2ccccc2Oc2ccc(Cl)cc21
-4.76%: viability change [8]
inactive: outcome [1] | outcome [2] | Potency [3] | Potency [14] | activation [7] 0.562% | Potency [8] | Potency [11] | Potency [12] | Potency [13] | Potency [15] | Potency [16] | Potency [17] | Potency [18]

[N-]=[N+]=Nc1ccc(C(=O)CSC[C@H](NC(=O)CC[C@H](N)C(=O)O)C(=O)NCC(=O)O)cc1
inactive: outcome [1] | outcome [2] | Potency [3] | Potency [4] | Potency [5] | Potency [6] | activation [7] 1.12% | outcome [9] | Potency [10] | Potency [11] | Potency [17] | Potency [18]
active: Potency [12] 23.9 µM | Potency [16] 35.5 µM

O=C(N[C@@H](Cc1ccccc1)C(=O)CCl)OCc1ccccc1
active: Potency [6] 8.2 µM | Potency [8] 14.6 µM | Potency [16] 28.2 µM | Potency [17] 3.55 µM | Potency [18] 3.98 µM
-11.4%: viability change [8]
inactive: outcome [1] | outcome [2] | Potency [3] | Potency [14] | activation [7] -3.75% | outcome [9] | Potency [11] | Potency [12] | Potency [13] | Potency [15]

CCN(CC)CCCCCCCCOC(=O)c1cc(OC)c(OC)c(OC)c1
6.3%: viability change [8]
inactive: outcome [1] | outcome [2] | Potency [3] | Potency [14] | Potency [6] | activation [7] 1.25% | Potency [8] | outcome [9] | Potency [10] | Potency [11] | Potency [12] | Potency [13] | Potency [15] | Potency [18]

CCCCOC(=O)NS(=O)(=O)c1sc(CC(C)C)cc1-c1ccc(Cn2c(CC)nc3c(C)cc(C)nc32)cc1
active: Potency [6] 8.2 µM | Potency [16] 56.2 µM
inactive: outcome [1] | outcome [2] | Potency [3] | Potency [14] | Potency [5] | activation [7] 2.25% | Potency [10] | Potency [12] | Potency [13]

COc1cc(C(O)CO)ccc1O (stereo unspecified)
3.88%: viability change [8]
inactive: outcome [1] | outcome [2] | Potency [3] | Potency [4] | Potency [5] | Potency [6] | activation [7] 0.688% | Potency [8] | outcome [9] | Potency [10] | Potency [11] | Potency [12] | Potency [13] | Potency [16] | Potency [17] | Potency [18]

CC[C@H](NC(=O)c1c(C)c(-c2ccccc2)nc2ccccc12)c1ccccc1
inactive: outcome [1] | outcome [2] | Potency [3] | Potency [14] | Potency [5] | Potency [6] | activation [7] -8.62% | Potency [10] | Potency [13] | Potency [15] | Potency [16] | Potency [17]

C=CCn1c(=O)c2c(nc(-c3ccc(S(=O)(=O)O)cc3)n2C)n(C)c1=O
9.3%: viability change [8]
inactive: outcome [1] | outcome [2] | Potency [3] | Potency [4] | Potency [5] | Potency [6] | activation [7] -0.312% | Potency [8] | outcome [9] | Potency [10] | Potency [11] | Potency [13] | Potency [16] | Potency [18]

O=C1Cc2c([nH]c3ccc(Br)cc23)-c2ccccc2N1
active: Potency [5] 0.411 µM
inactive: outcome [1] | outcome [2] | Potency [3] | Potency [14] | activation [7] 9.25% | Potency [8] | outcome [9] | Potency [10] | Potency [13] | Potency [15] | Potency [16]
3.96%: viability change [8]

[Li+]
6.42%: viability change [8]
inactive: outcome [1] | outcome [2] | Potency [3] | Potency [4] | Potency [5] | Potency [6] | activation [7] 1.31% | Potency [8] | outcome [9] | Potency [10] | Potency [11] | Potency [12] | Potency [15] | Potency [16] | Potency [17] | Potency [18]

O=c1[nH]ccc2c(O)cccc12
-2.46%: viability change [8]
inactive: outcome [1] | outcome [2] | Potency [3] | Potency [14] | Potency [5] | activation [7] 1.12% | Potency [8] | outcome [9] | Potency [10] | Potency [11] | Potency [13] | Potency [15] | Potency [16] | Potency [17] | Potency [18]

CC[C@@H]1Cc2cc(O)ccc2C2=C1c1ccc(O)cc1C[C@H]2CC
1.92%: viability change [8]
inactive: outcome [1] | outcome [2] | Potency [3] | Potency [5] | activation [7] 6.69% | Potency [8] | outcome [9] | Potency [10] | Potency [12] | Potency [13] | Potency [15] | Potency [16]
active: Potency [14] 2.59 µM | Potency [17] 22.4 µM | Potency [18] 15.8 µM
